# Shown are actives, neighbours in structure and some others; about 21% of the full set was active somewhere.
# DT40 TDP1 CPT: growth inhibition of DT40 Tdp1-/-;hTDP1 cells with camptothecin (screen for TDP1 inhibitors) | chicken DT40 Tdp1-/-;hTDP1 cells + 20 nM CPT, ATP luminescence, 48 h | Potency, µM (doses to about 46.2 µM), without a hit: at the top dose activity change, negative = growth inhibition, usual class: inhibitors | 12% of 420,000 active | AID 686979; further: potency means the concentration at half of the fitted maximal effect; nearly all actives have a fitted effect of over 55% in size
#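 Chicken DT40 Tdp1-/- cells complemented with human TDP1, 400 cells/well, exposed to compounds plus 20 nM camptothecin for at least 48 h at 37 C; viability read as ATP content by CellTiter-Glo luminescence.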
# RORg inh: inhibitors of mouse ROR gamma transcriptional activity; Potency, µM (top dose mostly 53.6 µM), for inactives: at the top dose activity change, negative = inhibition, hits mostly inhibitors; 5.4% of 310,000 active; P51450; Drosophila S2 Gal4-RORgamma UAS-luciferase reporter, 20 h; further: potency means the concentration at half of the fitted maximal effect; nearly all actives have a fitted effect of over 60% in size
# Target sequence (P51450 whole entry, looked up, the tested form may be a part): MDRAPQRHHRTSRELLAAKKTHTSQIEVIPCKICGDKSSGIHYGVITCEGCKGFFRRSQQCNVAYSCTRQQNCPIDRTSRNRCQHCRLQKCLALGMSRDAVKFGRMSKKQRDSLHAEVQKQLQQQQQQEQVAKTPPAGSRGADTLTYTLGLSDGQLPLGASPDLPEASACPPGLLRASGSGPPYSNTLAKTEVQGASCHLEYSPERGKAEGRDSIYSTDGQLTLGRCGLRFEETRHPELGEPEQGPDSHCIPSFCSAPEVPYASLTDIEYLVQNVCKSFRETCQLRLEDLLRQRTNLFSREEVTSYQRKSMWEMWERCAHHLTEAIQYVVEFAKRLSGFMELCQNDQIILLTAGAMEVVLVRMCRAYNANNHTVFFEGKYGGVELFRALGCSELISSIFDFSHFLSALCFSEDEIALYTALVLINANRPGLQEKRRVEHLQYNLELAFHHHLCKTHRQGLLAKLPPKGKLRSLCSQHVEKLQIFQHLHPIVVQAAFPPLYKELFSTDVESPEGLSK
#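 Stable Schneider cell line, Gal4 DNA-binding domain fused to ROR gamma, UAS-luciferase. Cmpd 1 hr RT → CuSO4 700 uM final → 20 hr RT → luciferase reagent 10 min → luminescence.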
# VP16 counter: inhibits Gal4-VP16 luciferase reporter, ROR gamma counter-screen; Drosophila S2 Gal4-VP16 UAS-luciferase, luminescence, 20 h; Potency, µM (series often up to 53.6 µM), for the others: at the highest dose activity, negative = inhibition, usual class: inhibitors; 3.5% of 310,000 active; AID 2546;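 further: Gal4-VP16 expression switched on by copper sulfate through the metallothionein promoter; potency means the concentration at half of the fitted maximal effect; nearly all actives have a fitted effect of over 50% in size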
# TDP1 cell noCPT: qHTS for Inhibitors of human tyrosyl-DNA phosphodiesterase 1 (TDP1): qHTS in cells in absence of CPT | 15% of 420,000 active | Potency, µM (series often up to 46.2 µM), inactives show at the highest dose activity change, negative = growth inhibition, actives largely listed as inhibitors | DT40 Tdp1-/- hTDP1 cells, no CPT, ATP luminescence, 48 h; further: potency means the concentration at half of the fitted maximal effect; nearly all actives have a fitted effect of over 55% in size
#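 Compound effects on proliferation are scored in DT40 Tdp1-/-;hTDP1 cells in the absence of CPT. ATP levels (CellTiter-Glo luminescence) are recorded after a ≥48 hr, 37 °C incubation.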
# ELG1 DNA repair: blocks ELG1-dependent DNA repair in HEK293T cells. HEK293T ELG1-luciferase reporter, luminescence, 16 h; DNA damage induced by 5-fluorouridine. Potency, µM (top dose mostly 46.1 µM), without a hit: at the highest dose activity change, negative = inhibition, usual class: inhibitors. 2.3% of 330,000 active; further: potency means the concentration at half of the fitted maximal effect; nearly all actives have a fitted effect of over 55% in size
#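 Reporter activity after DNA damage by 5-fluorouridine is monitored. Compound-treated cells incubate 16 hr at 37 °C, then ONE-Glo is added for 30 min before luminescence reading.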
# IL1B secr inh: inflammasome signaling inhibition, IL-1 beta readout; THP-1 LPS/ATP IL-1B secretion, AlphaLISA, 16 h; hits give low values; 4.7% of 360,000 active; activity change, % at 57.5 µM; in the data active means activity change below about -50%; inconclusive means mostly about -30% to -49%
#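 Secreted IL-1B measured by AlphaLISA bead assay after 16 h compound exposure of THP-1 cells; compounds (final up to 57.5 uM) added 1 h before LPS (250 ng/mL) and ATP (1.25 mM) stimulation; lower signal means less secretion.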
# * marks the source's active call; other numbers are inactive results; ? = inconclusive; · = no result shown; [ ] = another dose, or the depositor's remark. Unless noted, the call rests on the fitted dose curve; in most records, active means well fitted curve in the direction sought with a large enough effect; inconclusive means small, poorly fitted or top-dose-only effect, or another doubt; inactive means no such curve, though single readings can be large; an effect the other way counts as inactive or inconclusive. On the % scale 0 is the no-effect control and ±100 the full control effect.
SMILES,DT40 TDP1 CPT,RORg inh,VP16 counter,TDP1 cell noCPT,ELG1 DNA repair,IL1B secr inh
CCc1nnc(NC(=O)c2ccc(OCc3c(C)noc3C)c(OC)c2)s1,-2.0%,-24.0%,-3.1%,-26.7%,5.2%,-9.2
CC(=O)N1CCSc2ccc(S(=O)(=O)Nc3cccc(C)c3)cc21,18.4µM*,?,-12.3%,13µM*,?,14.2
O=C(N/N=C/c1cccc(F)c1)c1c(O)c2c([nH]c1=O)CCCC2,?,?,11.3%,?,?,4.2
CCOC(=O)c1cc([N+](=O)[O-])c([N+](=O)[O-])cc1NC(C)=O,?,5.01µM*,3.16µM*,0.92µM*,?,-81.4*
O=C(COC(=O)CCC(=O)c1cccs1)NCc1ccccc1,2.1%,-14.4%,-5.9%,-2.4%,-6.3%,12.7
Cc1cc(N2CCCC2=O)cc(C)c1S(=O)(=O)Nc1c(C)nn(C)c1C,-16.5%,-15.0%,2.1%,-24.4%,?,33.2
O=C(NCc1cccs1)c1cc(-c2ccccc2)nn1CC1CC(c2cccc([N+](=O)[O-])c2)=NO1 (stereo not drawn),16.4µM*,·,·,14.6µM*,·,-11.3
O=C(CCN1C(=O)/C(=C\c2ccccc2F)SC1=S)Nc1ccc(C(=O)O)c(O)c1,·,-0.3%,-0.8%,·,23.3%,·
CC(=O)Nc1ccc2nc(SCc3ccccc3)sc2c1,-26.7%,·,·,?,·,·
CCCCSCCCNC(=O)c1ccc(CS(=O)(=O)c2ccc(OC)cc2)o1,18.4µM*,6.4%,-3.3%,?,-21.8%,-2.8
Cc1n[nH]c(C)c1S(=O)(=O)N1CCCC(C(=O)NC2CCCc3ccccc32)C1 (stereo not drawn),20.6µM*,-19.3%,?,18.4µM*,?,5.6
CC(CN1CCOCC1)OC(=O)c1ccc(Br)cc1 (stereo not drawn),0.92µM*,2µM*,?,0.651µM*,-1.7%,31.1
Cc1ccccc1CS(=O)(=O)c1snnc1C,-23.0%,-23.0%,18.1%,23.1%,7.6%,-23.0
Cc1ccc(S(=O)(=O)/N=C2\C=C(NS(=O)(=O)c3ccccc3)C(=O)c3ccccc32)cc1,20.6µM*,·,·,25.9µM*,·,49.4
COc1ccc(N2C(=O)[C@@H]3C[C@H]2CN3Cc2ccc3nccnc3c2)cc1Cl,10.8%[9.04 µM],·,·,?,·,·
CN(Cc1cc([N+](=O)[O-])c2cccnc2c1O)C1CCCCC1,·,3.98µM*,?,·,20.0%,·
CCC(C)(C)C,·,31.8%,7.8%,·,·,·
COc1ccc(C(C)=O)cc1COC(=O)Cc1cc(OC)c(OC)c(OC)c1,-14.0%,18.1%,7.3%,-25.9%,13.8%,-5.6
FC(F)(F)c1cc(NC2CCCCC2)ccn1,-15.8%,?,-8.9%,29.1µM*,8.2µM*,16.5
O=C(Nc1ccccc1)c1cc(C2CCCCN2C(=O)c2cccs2)on1 (stereo not drawn),?,·,·,18.4µM*,·,-10.2
COc1ccc(NC(=O)CCn2c(=O)c3cccn3c3ccccc32)c(OC)c1,16.4µM*,24.9%,-3.0%,20.6µM*,-24.2%,0.0
CCn1c(CNc2ccc(Cl)cc2)nnc1SCCN1CCCCC1,20.6µM*,10.2%,-5.1%,18.4µM*,2.0%,-5.0
COc1ccccc1NC(=O)CN1CCN(CC(=O)Nc2ccc(S(N)(=O)=O)cc2)CC1,?,-4.0%,-1.1%,13µM*,-29.1%,17.4
CC1CCCC(C)N1CCCNC(=O)C1CCCN(S(=O)(=O)N2CCCCC2)C1 (stereo not drawn),-7.1%,·,·,-5.4%,·,-5.3
Cc1ccc(-c2csc3ncnc(SCC(N)=O)c23)cc1,?,1.58µM*,-20.7%[10 µM],?,-21.9%,?
Nc1nc(-c2ccccc2)c(CCCOc2ccc([N+](=O)[O-])cc2)c(=O)[nH]1,-0.6%,·,·,?,·,12.2

# High-throughput results deposited in PubChem BioAssay by National Center for Advancing Translational Sciences (NCATS).
